DUSP3 inh: VHR1 phosphatase inhibitors, primary screen, biochemical, colorimetric, HTS; inhibition, % at 20 µM; recombinant VHR phosphatase, colorimetric substrate read-out; Dual specificity protein phosphatase 3 (Homo sapiens), P51452; hit rate 0.7% among 50,000; in the data active means inhibition above about 60%
Target sequence (P51452 whole entry, looked up): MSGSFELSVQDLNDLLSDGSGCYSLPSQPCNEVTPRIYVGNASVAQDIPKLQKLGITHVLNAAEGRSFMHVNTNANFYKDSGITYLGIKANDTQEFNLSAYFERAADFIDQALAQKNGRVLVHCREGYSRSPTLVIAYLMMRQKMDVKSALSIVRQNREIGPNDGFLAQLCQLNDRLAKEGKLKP
Starred values were filed as active, the others as inactive. This excerpt belongs to a sample that is enriched for hits.

SMILES | DUSP3 inh
CCOC(=O)c1ccccc1NC(=O)CN(c1ccc(F)cc1)S(=O)(=O)c1ccccc1 | -13
Cc1ccc(NCC(=O)N/N=C\C=C\c2ccco2)cc1 | 4
CN(C)c1ccc(/C=N/S(=O)(=O)CCc2ccccc2)cc1 | -3
CCOC(=O)c1c(N)sc2c1CCC(c1ccccc1)C2 (centres undefined) | 94*
CC(C)NC(=O)C1C(c2ccccc2)=C1c1ccccc1 | 120*
Cn1/c(=N/N=C/c2cccc(Cl)c2Cl)sc2ccccc21 | 1
O=C1NC(=O)N(c2ccc(Cl)cc2)C(=O)/C1=C\c1ccc(N2CCCC2)cc1 | 70*
CC1(C)CC2(C=CC(=O)C=C2)C(SCc2ccccc2)=N1 | -8
CC1(C)c2ssc(=S)c2-c2ccccc2N1C(=O)CN1CCCCC1 | 98*
NC1=NC(=O)CC(C(=O)Nc2ccc(Cl)cc2)S1 (centres undefined) | -2
CCCC(=O)N1CCN(c2ccc(C(C)=O)cc2F)CC1 | -2
COc1ccc2noc3c2c1C(=O)c1ccccc1-3 | -9
CCOC(=O)C1=C(C)N(c2ccc(OCC)cc2)C(=O)/C1=C\c1ccco1 | -14
Cc1cccc(N2C(=O)NC(=O)/C(=C\c3ccc(-c4ccccc4C(=O)O)o3)C2=O)c1 | -4
CCOC(=O)c1sc(NC(=O)/C=C/c2ccc3c(c2)OCO3)c(C(=O)OCC)c1C | -17
CCOc1ccccc1C1Nc2ccccc2NC2=C1C(=O)CC(c1ccc(OC)c(OC)c1)C2 (centres undefined) | 44
Cc1cccc(NC(=O)C(C)Oc2ccccc2)c1C (centres undefined) | -39
COC(=O)C1=C(C)N(C)C(C)=C(C(=O)OC)C1c1ccc(OC)c(OC)c1 | 7
Nc1nc(O/N=C/c2ccc([N+](=O)[O-])cc2)nc(N2CCOCC2)n1 | -25
Cn1c(=O)c2c([nH]c(=S)n2Cc2ccc(Cl)c(Cl)c2)n(C)c1=O | 114*
CN1C(=O)C(=Cc2ccc(N3CCCC3)c([N+](=O)[O-])c2)C(=O)N(C)C1=O | 90*
Cc1ccc(N2NC(=O)/C(=C\c3ccco3)C2=O)cc1C | -13
COC(=O)/C(O)=C/C(=O)c1cccs1 | 14
CCOC(=O)C1=NNC(C(=O)c2ccccc2)C1c1ccc(OC)cc1 (centres undefined) | 3
Cc1ccc(/C=C2\SC(=O)N(CCC(=O)Nc3c(C)n(C)n(-c4ccccc4)c3=O)C2=O)cc1 | -14
SMILES | DUSP3 inh
COc1ccc(N2C(=O)c3ccccc3NC2c2ccc(OC)c(Cn3nc(C)c(Cl)c3C)c2)cc1 (centres undefined) | 3
CCOC(=O)c1c(NC(=O)COc2cc(Cl)ccc2Cl)sc(C(C)=O)c1C | -1
O=C(COc1ccc(Cl)cc1Cl)NCc1ccncc1 | 0
O=C(NCCNc1ccc(Cl)cc1[N+](=O)[O-])c1ccc2c(c1)OCCO2 | -2
Nc1c(C(=O)NCc2cccnc2)sc(=S)n1-c1ccccc1 | 91*
COC(=O)c1c(C)oc2ccc(OCc3ccc(F)cc3)cc12 | -18
CC(CNC(=O)c1ccc(F)c2ccccc12)c1ccccc1 (centres undefined) | 1
COc1ccc(-n2cnc3cc(NC(C)=O)ccc32)cc1 | 97*
O=C(O)C1CCCCC1C(=O)Nc1nc(-c2cccc3ccccc23)cs1 (centres undefined) | 100
CCOc1ccc(N2C(=O)CC(N3CCCCC3)C2=O)cc1 (centres undefined) | 102*
COc1cccc(/C=C2/C(=O)NC(=O)N(c3ccc(Br)cc3)C2=O)c1O | -16
Cc1ccc(S(N)(=O)=O)cc1NC(=O)c1ccc(F)cc1 | -2
CC1=NCCN1S(=O)(=O)c1ccc(Cl)cc1 | -14
Cc1ccc(NC(=O)CC2CCCCC2)cc1 | 6
Cc1ccc(C)n1-c1ccc(O)c(C(=O)O)c1 | 2
O=C(O)CN1C(=O)/C(=C\c2ccc(-c3ccccc3Cl)o2)SC1=S | 83*
Cc1ccc(/C=C2\C(=O)NC(=O)N(c3cccc(Br)c3)C2=O)cc1 | 10
O=C(c1nn2c(C(F)(F)F)cc(-c3ccco3)nc2c1Cl)N1CCCCC1 | -14
CCOc1c(/C=C(\C#N)C(N)=O)c2ccccc2n1-c1c(Cl)cccc1Cl | -5
CCOC(=O)C(CC)C(C)=NNC(=O)c1ccc([N+](=O)[O-])cc1 (centres undefined) | -23
CCC(=O)Nc1cccc(-c2nc3ccccc3s2)c1C | -9
CCOc1ccc(N2C(=O)NC(=O)/C(=C\c3ccc(C)o3)C2=O)cc1 | 0
CCC(=O)Nc1nc2ccccc2n1CCCN(C)C | 3
Cc1ccc(S(=O)(=O)N/N=C/C=C/c2ccc(N(C)C)cc2)cc1[N+](=O)[O-] | -8
CCCCC(CC)CNC(=O)COc1cc(C)c(Cl)c(C)c1 (centres undefined) | 7
SMILES | DUSP3 inh
C=CCN1C(=O)/C(=C\c2ccc(-c3ccc([N+](=O)[O-])cc3Br)o2)C(=O)NC1=S | 30
O=C1C2C(c3ccc([N+](=O)[O-])cc3)OC3(C(=O)c4ccccc4C3=O)C2C(=O)N1c1ccc(Cl)cc1 (centres undefined) | -12
Cc1c(Cl)cccc1N=C1NC(=O)/C(=C/c2ccc(-c3ccccc3C(=O)O)o2)S1 | 86*
O=C1C=C(Nc2ccc(Cl)cc2)C(=O)N1c1cccc(C(F)(F)F)c1 | -5
CCOC(=O)c1c(NC(=O)Cc2cccs2)sc(C(=O)Nc2ccccc2F)c1C | -14
Cc1ccc(-c2nc3ccccc3c(=O)n2-c2cccnc2)cc1 | 13
O=C(NCc1cccnc1)c1ccc(C#Cc2ccccc2)cc1 | -6
CCc1c(C)sc(NC(=O)c2ccc(Cl)cc2)c1C(N)=O | -6
O=C1CCCC2=C1C(c1ccc(F)cc1)Nc1ccc(C(=O)c3ccccc3)cc1N2 (centres undefined) | 35
O=[N+]([O-])c1ccc(N2CCN(S(=O)(=O)c3ccc4ccccc4c3)CC2)cc1 | -11
O=C1NC(=O)N(c2ccccc2)C(=O)/C1=C/c1ccc(-c2ccccc2C(=O)O)o1 | 8
CC(=O)Nc1ccccc1NC(=O)Cc1cccs1 | 3
Cc1ccc(-n2cc(/C=c3\sc4nc5cc(C)c(C)cc5n4c3=O)cn2)cc1C | 3
CCc1ccc(NC(=O)C(=O)NCCN2CCN(C(=O)c3cccc(Br)c3)CC2)cc1 | -3
CCC12c3ccccc3C(c3ccccc31)C1C(=O)N(c3ccc4c(c3)OCO4)C(=O)C12 (centres undefined) | -8
COc1cc(/C=N\NC(=O)CNc2ccccc2C)ccc1OC(C)=O | 7
COc1ccc(CC(=O)NCCCN(C)C)cc1 | -18
c1ccc(Nc2nc(-c3ccccn3)cs2)nc1 | -33
O=C1N=c2ccccc2=C1c1sc(Nc2ccc(O)cc2)nc1O | 58*
COC(=O)c1ccc(COc2cc3oc(=O)c4c(c3cc2Cl)CCC4)cc1 | 1
CCOc1cc(/C=C2\SC(N3CCN(C4=NC(=O)/C(=C\c5ccc(O)c(OCC)c5)S4)CC3)=NC2=O)ccc1O | 88*
CCOC(=O)Nc1ccc2c(c1)N(C(=O)N1CCOCC1)c1ccccc1CC2 | -16

Screening results: PubChem BioAssay, Sanford-Burnham Center for Chemical Genomics
